Unmarked numbers belong to inactive results. How the calls were made is not given here.
tested on: Aerobactin synthetase IucA (Klebsiella pneumoniae, hypervirulent); test: IucA enzyme inhibition, biochemical, LOPAC library, absorbance readout (AID 1346212); conditions: IucA enzyme assay, absorbance (OD) readout; hits give low values;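 tested at 8 µM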;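 further: 100% = no compound wells and 0% = no enzyme wells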

Row | SMILES | remaining activity [%]
1 | S=C(Nc1ccccc1)Nc1nccs1 | 125
2 | C=C[C@H]1CN2CC[C@H]1C[C@H]2[C@H](O)c1ccnc2ccc(OC)cc12 | 110
3 | CCCN(CC1CC1)c1nc(C)nc(Nc2c(Cl)cc(Cl)cc2Cl)c1Cl | 102
4 | O=[N+]([O-])c1ccc(CSc2ncnc3c2ncn3[C@@H]2O[C@H](CO)[C@@H](O)[C@H]2O)cc1 | 126
5 | C[C@H](Cc1ccccc1)Nc1ncnc2c1ncn2[C@@H]1O[C@H](CO)[C@H](O)C1O (some centres not stated) | 118
6 | CC(C)NC[C@@H](O)c1ccc(O)c(O)c1 | 119
7 | OC(CN1CCC(Cc2ccc(F)cc2)CC1)c1ccc(Cl)cc1 (configuration not stated) | 99.6
8 | CCCCNc1c(C(=O)OCC)c(C)nc2c1cnn2CC | 121
9 | CN(C)C(=O)/N=N/C(=O)N(C)C | 93.2
10 | Nc1ccn([C@H]2CC[C@@H](CO)O2)c(=O)n1 | 121
11 | CNc1ncnc2c1ncn2[C@H]1C[C@H](OP(=O)(O)O)[C@@H](COP(=O)(O)O)O1 | 124
12 | CSC(=N)N | 123
13 | CC1CN(S(=O)(=O)c2cccc3cnccc23)CCN1 (configuration not stated) | 102
14 | CSc1ccc(C(=O)c2[nH]c(=O)[nH]c2C)cc1 | 118
15 | Cc1oncc1C(=O)Nc1ccc(C(F)(F)F)cc1 | 110
16 | CCCCN1CCC(COC(=O)c2cc(Cl)c(N)c3c2OCCO3)CC1 | 109
17 | CCOC(=O)c1ncn2c1CN(C)C(=O)c1cc(F)ccc1-2 | 100

Source: PubChem BioAssay
